{
  "source": "PubChem BioAssay (NCI)",
  "note": "The panel holds about 83,000 compounds, 20% with a hit somewhere; the sample as a whole holds those more often.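 48-hour exposure, single concentration, 96-well plates; percent growth endpoint where 0 means no net growth. Active: below 10.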 Unmarked numbers belong to inactive results. Activity calls are given as the source filed them.",
  "data": [
    {"system": "PC-3 prostate", "test": "NCI-60 one-dose screen, 48 h (100 = growth as untreated, 0 = no growth, -100 = all killed)", "details": "10 µM unless noted", "protocol": "Growth inhibition of the PC-3 human tumor cell line is measured as a screen for anti-cancer activity. Cells are grown in 96 well plates and exposed to the test compound for 48 hours. Compounds are tested at a single concentration, which is 10^-5 M for most compounds. The reported endpoint is percent growth (GI% or GIPRCNT), where numbers from 0 - 100% represent growth inhibition, and numbers from -100% - 0 represent cell death. For example, a value of 40 represents 60% growth inhibition. A value of 0 means no net growth occurred over the course of the experiment. A value of -40 indicates 40% of cells at the beginning of the experiment died by the end of the experiment. A value of -100 means all cells are dead at the end of the experiment.\nNCI-60 Human Tumor Cell Lines Screen was performed using the standard one-dose NCI protocol, which is described in more detail at https://dtp.cancer.gov/discovery_development/nci-60/default.htm.\nCompounds with GIPRCNT values below 10 were considered active. Activity score was based on GIPRCNT using the following formula: […]\nScore is 0 for GIPRCNT values of 100 or above, 50 for GIPRCNT values of 0, and 100 for GIPRCNT values of -100.", "values": [
      {"smiles": "COc1ccc(CCN2C(=O)C(C)(C)SC2=S)cc1OC", "growth": "98.4%"},
      {"smiles": "Fc1ccc2nc(-c3cc(-c4ccc5c(c4)OCO5)n[nH]3)[nH]c2c1", "growth": "23.3%"},
      {"smiles": "COc1ccc(C2c3ccccc3NC(=O)N2C2CCN(C)CC2)c(OC)c1", "note": "(stereo not given)", "growth": "94.4%"},
      {"smiles": "COc1ccc(NC(=O)c2ccc3c(c2)nc(-c2cc4ccccc4[nH]c2=O)n3-c2cc(C(C)(C)C)[nH]n2)cc1", "growth": "79.1%"},
      {"smiles": "Nc1c2c(nc3ccc(Cl)cc13)CC(c1ccc(O)cc1)CC2=O", "note": "(stereo not given)", "growth": "49.2%"},
      {"smiles": "COc1ccc(/C=C/C(=O)NCC(C)O)cc1", "note": "(stereo not given)", "growth": "94.5%"},
      {"smiles": "O=S(=O)(NCCNc1cc(-c2cn(-c3ccccc3)nc2-c2cccc(O)c2)ccn1)c1ccc(Br)cc1", "growth": "15.6%"},
      {"smiles": "CN(C)c1ccc(N=C2C=CC(=O)C=C2)cc1", "growth": "64.4%"},
      {"smiles": "CCN1CCN(C(=O)[C@]23CCC(C)(C)C[C@H]2C2=CC[C@@H]4[C@@]5(C)CC/C(=N/O)C(C)(C)[C@@H]5CC[C@@]4(C)[C@]2(C)CC3)CC1", "growth": "39.6%"},
      {"smiles": "N#CC1=C(N)Oc2c(c(N)nn2-c2ccccc2)C1c1ccc(Cl)cc1Cl", "note": "(stereo not given)", "growth": "94.5%"},
      {"smiles": "COc1ccc(-n2c(/C=C/c3ccc(O)c(OC)c3)cc(/C=C/c3ccc(O)c(OC)c3)nc2=O)cc1", "growth": "53.7%"},
      {"smiles": "CCCCC(=O)OC1CCCCC1C", "note": "(stereo not given)", "growth": "68.1%"},
      {"smiles": "Cc1ccsc1-c1ccc2c(c1)COC2(CCCN(C)C)c1ccc(F)cc1", "note": "(stereo not given)", "growth": "45.6%"},
      {"smiles": "COc1cc(NC(C)CN(CC(C)C)C(C)C)c2ncccc2c1", "note": "(stereo not given)", "growth": "80.5%"},
      {"smiles": "NC(=O)NCC1CCCCC1", "growth": "104%"},
      {"smiles": "Cc1c(C)c2c(c(C)c1NC(=O)CCCCCCC(=O)O)CCC(C)(CCCC(C)CCCC(C)CCCC(C)C)O2", "note": "(stereo not given)", "growth": "69.7%"},
      {"smiles": "CC(=O)OCCCCCCn1c2ccccc2c2c3c(c4c5ccccc5n(C)c4c21)C(=O)N(O)C3=O", "growth": "52.9%"},
      {"smiles": "Cc1nn2c(-c3nc4cc(Cl)c(Cl)cc4[nH]3)c(-c3ccc(F)cc3)nc2s1", "growth": "24.6%"},
      {"smiles": "Cc1cc(C=O)c(C)c2c1[nH]c1ccccc12", "growth": "92.5%"},
      {"smiles": "COc1ccc(OCC(CO)N2CCN(c3ccccc3)CC2)cc1", "note": "(stereo not given)", "growth": "84.6%"},
      {"smiles": "O=C1CCC/C=C\\C[C@H]2C=C(Cl)C(=O)/C2=C/C[C@H](CCCCC(F)(F)F)OC(=O)CCC/C=C\\C[C@H]2C=C(Cl)C(=O)/C2=C/C[C@H](CCCCC(F)(F)F)O1", "growth": "-44.8% [7.5 µM] (active)"},
      {"smiles": "Cn1cc(-c2csc(-c3cn(C(=O)OC(C)(C)C)c4ccccc34)n2)c2cccnc21", "growth": "48.5%"},
      {"smiles": "CCCCC/C(=C\\c1ccccc1)C1OC(C)C(C)O1", "note": "(stereo not given)", "growth": "69.6%"},
      {"smiles": "Cc1ccc(Cc2cnc(NC(=O)/C=C/c3cccc(C)c3)s2)cc1", "growth": "30.3%"},
      {"smiles": "COc1cccc(-c2nn(-c3ccccc3)cc2-c2ccnc(NCCNS(=O)(=O)c3cccc(F)c3)c2)c1", "growth": "19.1%"},
      {"smiles": "C/C(=N\\NC(=O)C(C)SC(C)C(=O)N/N=C(\\C)c1cccnc1)c1cccnc1", "note": "(stereo not given)", "growth": "101%"},
      {"smiles": "C=C(C)[C@@H]1CC[C@]2(C(=O)N3CCCNCC3)CC[C@]3(C)[C@H](CC[C@@H]4[C@@]5(C)CCC(=O)C(C)(C)[C@@H]5CC[C@]43C)[C@@H]12", "growth": "78.3%"},
      {"smiles": "O=C1c2ccccc2C(=Cc2ccccc2)c2ccccc21", "growth": "31.8%"},
      {"smiles": "COc1cc(/C=C/c2cc(/C=C/c3ccc(O)c(OC)c3)n(-c3ccccc3)c(=O)n2)ccc1O", "growth": "70.4%"},
      {"smiles": "Cc1cccc2c1NC(=O)[C@@]21[C@H](C(=O)c2ccccc2)[C@]2(C(=O)Nc3ccccc32)[C@H]2CCCN21", "growth": "21.7% [100 µM]"},
      {"smiles": "Cc1cc(N2CCCCC2)nc(N(CCNc2ccnc3cc(Cl)ccc23)Cc2ccco2)n1", "growth": "13.9%"},
      {"smiles": "N#Cc1cnc2cc(OC[C@@H](O)CO)c(NC(=O)CC3CSSC3)cc2c1Nc1ccc(OCc2cccc(F)c2)c(Cl)c1", "growth": "-82.3% (active)"},
      {"smiles": "O=C(O)/C(=C/c1ccc(O)cc1)c1ccccc1", "growth": "90.4%"},
      {"smiles": "Oc1cccc2oc(=S)[nH]c12", "growth": "111%"},
      {"smiles": "O=C1/C(=C\\c2ccco2)SC(=S)N1CCc1ccc(O)cc1", "growth": "97.5%"},
      {"smiles": "CCCCC[C@H]1CC=C2C(=O)C(Cl)=C[C@@H]2CC=CCCCC(=O)O[C@@H](CCCCC)CC=C2C(=O)C(Cl)=C[C@@H]2CC=CCCCC(=O)O[C@@H](CCCCC)CC=C2C(=O)C(Cl)=C[C@@H]2CC=CCCCC(=O)O1", "growth": "70.2% [8 µM]"},
      {"smiles": "NCCn1cc(-c2nc(-c3c[nH]c4ncccc34)cs2)c2cc(F)ccc21", "growth": "58.5%"},
      {"smiles": "Cc1cc(Cl)c2c(N(C)C)cccc2n1", "growth": "119%"},
      {"smiles": "COc1ccccc1-n1cnc(N)c1C(=O)c1cc(OC)c(OC)c(OC)c1", "growth": "50.2%"},
      {"smiles": "O=C1CCN2C(=O)Nc3ccccc3C2C1", "note": "(stereo not given)", "growth": "95.2%"}
    ]}
  ]
}
